This note sets out measurements from PubChem BioAssay AID743172 (National Center for Advancing Translational Sciences (NCATS), 2013).

Several values for one entry are separate records, joined by “and”; a condition that tells them apart may be missing. Identical values can stand only once. Inconclusive results are not listed. Values without a mark were called inactive. Activity calls are given as the source filed them. Calls come from the whole dose curve; as a rule, active = well fitted activation curve with a large enough effect; inconclusive = small, poorly fitted or top-dose-only effect; inactive = no such curve, though single readings can be large or run the other way.

The nature of this experiment: Extended Characterization of HPGD Inhibitors: PGE2 Assay in LNCaP Cells. The settings on record: PGE2 HTRF level, 16 h; series mostly up to 100 µM; PGE2 level, % of control (higher = increase): at the top concentration. In general terms: In TR-FRET formats the signal depends on donor and acceptor labels being close together.
On to `CC(C)c1cccc(-n2cnc3cc(C(=O)N4CCCCC4)ccc32)c1`, for which the Potency is 2.8 µM (active).
On the same count and under the same terms, to `CC(C)(C)c1ccc(CSc2nc3ncc(Br)cc3[nH]2)cc1` belongs 35.2 µM (active); to `Cc1cc(-c2nnc3n2CCCCC3)c(C)n1-c1cccc(C#N)c1`, 1.76 µM (active); to `Clc1ccccc1CSc1nc2ncc(Br)cc2[nH]1`, 44.3 µM (active).
The same measure, in the same setting: to `Brc1cnc2nc(SCc3cccnc3)[nH]c2c1` belongs 7.03 µM (active).
Still for that read-out and setting: to `Cc1cc(-c2nnc3n2CCCCC3)c(C)n1-c1ccc(Cl)c(Cl)c1` belongs 0.352 µM (active).
In the case of `COc1cccc(-n2cnc3cc(C(=O)N4CCCCC4)ccc32)c1`, the Potency is 0.28 µM (active).
Consider `Cc1cccc(-n2cnc3cc(C(=O)NC(C)(C)C)ccc32)c1`, for which the “PGE2 level, % of control (higher = increase)” value was 115%.
For `Clc1cccc(CSc2nc3ncc(Br)cc3[nH]2)c1`, the Potency is 44.3 µM (active).
On the same count and under the same terms, as for `FC(F)(F)c1cccc(CSc2nc3ncc(Br)cc3[nH]2)c1`, the figure is 35.2 µM (active); as for `Brc1cnc2nc(SCc3ccccc3)[nH]c2c1`, 44.3 µM (active).
On to `Cc1cccc(-n2cnc3cc(C(=O)NC4CCCCC4)ccc32)c1`, for which the Potency was 22.2 µM (active).
On the same count and under the same terms, as for `N#Cc1ccc(CSc2nc3ncc(Br)cc3[nH]2)cc1`, the figure is 22.2 µM (active); as for `FC(F)(F)c1ccc(CSc2nc3ncc(Br)cc3[nH]2)cc1`, 44.3 µM (active).
Regarding `Cc1cccc(-n2cnc3cc(C(=O)N4CCCCC4)ccc32)c1`, the Potency was 702 nM (active) and 884 nM (active).
Same read-out and setting: as for `Cc1cccc(-n2cnc3cc(C(=O)N4CCCCCC4)ccc32)c1`, the figure is 1.76 µM (active).
